# Bioassay records as filed in PubChem.
# HT1080NT lethal = kills 2HG-producing HT-1080-NT fibrosarcoma cells. HT-1080-NT fibrosarcoma viability, CellTiter-Glo ATP luminescence, 48 h. Potency, µM (doses to about 46.1 µM), inactives show at the top dose activity, negative = less viability, most hits filed as cytotoxic. 1.6% of 360,000 active. AID 686970;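 also: NT is the 2HG producing partner of a matched IDH1 knockdown line; potency is read from the fitted curve at half-maximal effect; 0% = DMSO-treated cells and -100% = media-only wells without cells; nearly all actives have a fitted effect of over 55% in size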
#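 Luminescent CellTiter-Glo readout after 48 hours of compound exposure at 37 degrees C defined viability of HT-1080-NT cells. Activity was normalized to DMSO wells and cell-free media wells; concentration-response curves were fitted and assigned curve classes.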
# DT40 TDP1 CPT = DT40-hTDP1 cell growth loss with CPT | 12% of 420,000 active | chicken DT40 Tdp1-/-;hTDP1 cells + 20 nM CPT, ATP luminescence, 48 h | Potency, µM (doses to about 46.2 µM), for inactives: top-dose activity change, negative = growth inhibition, most hits filed as inhibitors | AID 686979; also: potency is read from the fitted curve at half-maximal effect; nearly all actives have a fitted effect of over 55% in size
#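 Cell growth measured by CellTiter-Glo luminescence after a minimum 48 h, 37 C compound exposure with 20 nM CPT in Tdp1-knockout DT40 cells stably expressing hTDP1, seeded 400/well; qHTS titration format.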
# ALOX12 inh = inhibitors of human 12S-lipoxygenase ALOX12 | AID 1671190 | P18054 | Potency, µM (doses to about 108 µM), for the others: at the top dose activity change, negative = inhibition, actives largely listed as inhibitors | purified 12hLO, xylenol orange hydroperoxide absorbance | 1.1% of 580,000 active; also: potency is read from the fitted curve at half-maximal effect
# Target sequence (P18054 whole entry, looked up): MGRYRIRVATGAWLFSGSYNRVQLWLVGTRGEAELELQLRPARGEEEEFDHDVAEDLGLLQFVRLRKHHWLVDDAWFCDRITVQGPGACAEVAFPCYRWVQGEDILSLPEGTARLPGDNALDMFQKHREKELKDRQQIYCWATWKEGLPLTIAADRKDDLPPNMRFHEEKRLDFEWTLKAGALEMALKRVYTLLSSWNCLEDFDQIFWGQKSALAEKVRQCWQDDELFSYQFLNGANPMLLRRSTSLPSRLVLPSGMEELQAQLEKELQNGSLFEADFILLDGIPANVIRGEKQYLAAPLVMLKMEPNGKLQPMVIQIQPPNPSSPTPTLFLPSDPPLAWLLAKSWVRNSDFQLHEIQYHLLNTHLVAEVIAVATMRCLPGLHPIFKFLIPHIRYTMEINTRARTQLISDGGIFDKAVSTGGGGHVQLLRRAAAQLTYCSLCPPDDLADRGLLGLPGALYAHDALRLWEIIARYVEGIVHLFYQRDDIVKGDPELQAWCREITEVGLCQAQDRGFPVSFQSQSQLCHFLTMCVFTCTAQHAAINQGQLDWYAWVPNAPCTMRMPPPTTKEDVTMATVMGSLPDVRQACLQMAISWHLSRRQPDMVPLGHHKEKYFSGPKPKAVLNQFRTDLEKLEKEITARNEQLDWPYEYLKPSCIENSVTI
#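 Purified human 12hLO at 150 nM in 25 mM Hepes, 0.01% Triton X-100, pH 7.0, preincubated 15 min at room temperature with compound. Reaction started with 40 uM arachidonic acid, 30 min at room temperature. Hydroperoxide measured by Fe-xylenol orange, 573/405 nm absorbance ratio.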
# DT40 TDP1 no CPT = qHTS for Inhibitors of human tyrosyl-DNA phosphodiesterase 1 (TDP1): qHTS in cells in absence of CPT; AID 686978, 2013; DT40 Tdp1-/- hTDP1 cells, no CPT, ATP luminescence, 48 h; Potency, µM (series often up to 46.2 µM), inactives show at the top dose activity change, negative = growth inhibition, most hits filed as inhibitors; 15% of 420,000 active; also: potency is read from the fitted curve at half-maximal effect; nearly all actives have a fitted effect of over 55% in size
#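 Readout: luminescence from CellTiter-Glo after 30 min in the dark at RT. Cells: DT40 Tdp1-/- with stable hTDP1, 400/well. Exposure: compounds alone, ≥48 hr, 37 °C.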
# IL-1B inflam inh = inhibitors of inflammasome signaling (IL-1 beta secretion); THP-1 LPS/ATP IL-1B secretion, AlphaLISA, 16 h; hits give low values; activity change, % at 57.5 µM; 4.7% of 360,000 active; AID 743279; in the data active = activity change below about -50%; inconclusive = mostly about -30% to -49%
#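 Secreted IL-1B measured by AlphaLISA bead assay after 16 h compound exposure of THP-1 cells; compounds (final up to 57.5 uM) added 1 h before LPS (250 ng/mL) and ATP (1.25 mM) stimulation; lower signal means less secretion.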
# HT1080 IDH1KD tx = kills HT-1080 cells with IDH1 knockdown; HT-1080 IDH1 knockdown viability, ATP luminescence, 48 h; Potency, µM (series often up to 46.1 µM), for the others: at the highest dose activity, negative = toxicity, actives largely listed as cytotoxic; 2% of 360,000 active;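 also: potency is read from the fitted curve at half-maximal effect; 0% = DMSO wells and -100% = cell-free medium wells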
#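 After a 2 h attachment period, IDH1KD HT-1080 cells took pin-transferred compound for 48 h at 37 °C; ATP-based luminescence after 10 min room-temperature reagent incubation reported viability.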
# An asterisk follows results filed as active; ? = inconclusive; / = not tested or not shown; ! = repeats disagree; [ ] = another dose, or the depositor's remark. The sample as a whole holds a higher share of hits than the screen did. Unless noted, calls follow the shape of the dose curve; as a rule, active = well fitted curve in the direction sought with a large enough effect; inconclusive = small, poorly fitted or top-dose-only effect, or another doubt; inactive = no such curve, though single readings can be large; an effect the other way counts as inactive or inconclusive. Unless noted, % is scaled to controls: 0 for no effect and ±100 for the full control effect.
SMILES,HT1080NT lethal,DT40 TDP1 CPT,ALOX12 inh,DT40 TDP1 no CPT,IL-1B inflam inh,HT1080 IDH1KD tx
Cc1ccc(NC(=O)C(C)SCC(=O)Nc2ccc(F)cc2)cc1S(=O)(=O)N1CCOCC1 (stereo not given),-4%,?,5%,-24%,-2,2%
O=C1COc2ccc(OCc3cccnc3)nc2CN1Cc1ccccc1F,/,/,10%[176 µM],/,/,/
CCCCCCCn1c2c(c(=N)c3c1CCC3)CCCC2,9.2µM*,0.41µM*,?,0.33µM*,-27,7.3µM*
c1ccc(Sc2nc(N3CCCCC3)nc(N3CCCCC3)n2)nc1,4%,?,6%,18µM*,23,2%
Cc1cc(C)c(NC(=O)C(=O)NCCc2csc(-c3ccc(F)cc3)n2)c(C)c1,/,18µM*,-27%,16µM*,/,/
COc1ccc(C)cc1C(=O)NC1CC(c2nnc(CN(C)C)n2C)C1 (stereo not given),/,/,17%,/,/,/
CN(Cc1ccccc1)C(=O)c1ccc(NC(=O)Cc2ccc(NC(=O)C3CCN(C(=O)C4CCCC4)CC3)cc2)cc1,-13%,?,0%,?,21,-11%
CC(C)NC(=O)c1ccccc1-c1ncc(-c2ccccc2)o1,/,/,-36%,/,/,/
N#Cc1cc2c(nc1SCc1ccc(Cl)nc1)CCCCC2,-20%,-30%,12%,?,-14,-19%
COc1cccc(/C=C/C(=O)NCc2ccc(S(N)(=O)=O)cc2)c1,32%,1%,2%,-16%,24,25%
COc1ccc(CCNC(=O)c2ccc(CNS(=O)(=O)c3cccc(Cl)c3)cc2)cc1OC,-20%,?,4%,23µM*,-12,-17%
CCOc1ccccc1NC(=O)/C(C#N)=C/c1c(C)nn(-c2ccc(F)cc2)c1Cl,-7%,13µM*,-6%,-20%,-10,-6%
Cc1cc(C)cc(NC(=O)c2cccc(N3CCCS3(=O)=O)c2)c1,/,15µM*,-23%,?,/,/
CS(=O)(=O)N1CCCN(Cc2ccccc2C#N)CCNC(=O)CC1c1ccccc1 (stereo not given),/,/,41%,/,/,/
O=C1NC2(CCN(CC3CCCCC3)CC2)COc2ccccc21,/,/,63µM*,/,/,/
CCOc1ccc2nc(SC3CC(=O)N(c4ccc(C)cc4)C3=O)sc2c1 (stereo not given),-3%,4.6µM*,-1%,4.6µM*,15,?
O=c1c(-c2ccc(O)cc2)coc2cc(O)cc(O)c12,-3%,13µM*,?,12µM*,-3,-1%
COc1ccccc1C(=O)N1CCc2nn(Cc3ccccc3)c(=O)n2CC1,/,/,32%,/,/,/
COc1ccc(OC)c(S(=O)(=O)NCC(c2ccco2)N2CCc3ccccc32)c1 (stereo not given),-5%,?,40µM*,?,-1,-13%
COC(=O)c1ccccc1NC(=S)NC(NC(=O)c1ccccc1[N+](=O)[O-])C(Cl)(Cl)Cl (stereo not given),-9%,0%,?,-15%,40,1%
Cc1ccccc1NC(=O)CN(C)C1=NS(=O)(=O)c2ccccc21,/,/,3%,/,/,/
CCc1c(C)nc2ncnn2c1N1CCCC(C(=O)NCc2ccc3c(c2)OCO3)C1 (stereo not given),-5%[9.24 µM],?,-2%,21µM*,7,-9%
Cc1nn(-c2ccccc2)c2c1C(C(F)(F)F)(C(F)(F)F)N=C(N(C)C)O2,/,/,-15%,/,/,/
Nc1ccn([C@@H]2O[C@H](CNCc3ccc(N4CCNCC4)cc3)[C@@H](O)[C@H]2O)c(=O)n1,16%,-5%,-6%,-6%,11,-13%
CCN(CC)C1Oc2cc3c(cc2C(c2cc(OC)c(OC)c(OC)c2)C1C)OCO3 (stereo not given),1.8µM*,2.3µM*,-1%,1.2µM*,11,1.5µM*
SMILES,HT1080NT lethal,DT40 TDP1 CPT,ALOX12 inh,DT40 TDP1 no CPT,IL-1B inflam inh,HT1080 IDH1KD tx
O=C(Nc1ccc(OC(F)(F)F)cc1)C1CCCN(C(=O)c2ccc(Cl)cc2)C1 (stereo not given),-25%,16µM*,244%,12µM*,-28,-22%
O=Cc1cccn1-c1ccccn1,/,/,1%,/,/,/
Cc1ccccc1S(=O)(=O)N1C[C@H]2CON(C)[C@H]2C[C@H]1c1cccc(-c2ccccc2)c1,4%,?,2%,23µM*,-10,-3%
CC1(C(=O)NC2CCCCCC2)CCN1C(=O)C1(c2ccccc2)CC1 (stereo not given),-10%,12µM*,-19%,18µM*,-3,-5%
Cc1nn(C)c2c1c(C(F)(F)F)cc(=O)n2C(C)C(=O)NCCC(C)C (stereo not given),/,16µM*,-2%,?,/,/
COc1cc(OC)nc(Nc2nc(C(N)Cc3ccc(F)cc3)cs2)n1 (stereo not given),?,21µM*,-7%,23µM*,/,?
CC(C)=CCc1c(O)cc2c(=O)c3ccc(O)cc3oc2c1O,3%,-16%,?,?,13,3%
CN(C)c1ncc2c(n1)C(C)(C(=O)NCCCn1ccnc1)CCC2 (stereo not given),/,/,-48%[176 µM],/,/,/
CCN(CC)C(=O)c1ccc(COc2ccccc2Cl)cc1,-3%,?,-1%,?,-59*,-13%
CCc1cccc(-n2c(=O)c3cccnc3n2CC(=O)Nc2ccc(OC)c(Cl)c2)c1,/,21µM*,-13%,26µM*,/,/
COc1ccc(OC)c(C(=O)COC(=O)c2c(Cl)cccc2Cl)c1,/,/,11%,/,/,/
CO/N=C/c1ccccc1OCc1ccc(C(=O)OC)cc1,/,/,-25%,/,/,/
CCOc1ccc(N(CC)S(=O)(=O)N2CCCC(C(=O)Nc3cc(Cl)ccc3OC)C2)cc1 (stereo not given),/,?,-14%,18µM*,/,/
CCOC(=O)c1cn2nc(-c3ccc(OC)cc3)cc2nc1C1CCN(C(=O)OC(C)(C)C)CC1,9%,?,9%,?,?,4%
CCCCCCOC(=O)C(C#N)c1nc2ccccc2nc1N1CCOCC1 (stereo not given),4%,?,-27%,18µM*,-13,1%
Cc1ccc2nc(CO[C@H]3CN(c4ccc(C#N)cn4)C[C@H]3F)[nH]c2c1,/,/,14µM*,/,/,/
N#Cc1ccc(OC(=O)Cc2ccc3c(c2)OCCO3)cc1,/,/,14%,/,/,/
C1=C(CN2CCOCC2)COc2c1cccc2OC[C@@H]1CNCCO1,/,-2%,?,-2%,/,/
Cc1ccc(N2CCN(C3=NC(=O)/C(=C\c4cn[nH]c4-c4ccccc4)S3)CC2)cc1,-21%,?,0%,21µM*,?,-4%
